In all, about 190,000 compounds went through this assay and about 810 (0.43%) were called active. No stated cut-off is given here; in the data, active means inhibition above about 50%; inactive means the rest. For the sample, actives were picked, then their nearest neighbours and some compounds at random.

Mannose-6-phosphate isomerase (Homo sapiens), sequence (P34949 whole entry, looked up): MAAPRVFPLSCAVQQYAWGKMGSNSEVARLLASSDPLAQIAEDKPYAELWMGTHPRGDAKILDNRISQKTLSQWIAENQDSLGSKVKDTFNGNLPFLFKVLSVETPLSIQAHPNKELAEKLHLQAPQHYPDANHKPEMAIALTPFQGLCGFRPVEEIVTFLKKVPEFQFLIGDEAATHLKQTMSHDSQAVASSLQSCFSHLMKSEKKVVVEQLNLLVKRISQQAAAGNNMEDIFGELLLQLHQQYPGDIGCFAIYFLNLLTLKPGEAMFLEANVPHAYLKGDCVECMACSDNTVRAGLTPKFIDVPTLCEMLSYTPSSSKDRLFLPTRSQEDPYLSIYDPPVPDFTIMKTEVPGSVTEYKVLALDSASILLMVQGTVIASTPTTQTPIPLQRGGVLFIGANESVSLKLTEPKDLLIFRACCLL

This experiment has as its target Mannose-6-phosphate isomerase (Homo sapiens) (UniProt P34949). Nature of the experiment: inhibitors of human PMI, primary screen, biochemical, fluorescence intensity, coupled assay (AID 1209).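 Further: plate controls were DMSO vehicle for no effect and wells lacking substrate for full effect.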 Conditions: purified PMI enzyme, at 20 µM, active compounds read high.
A word on the inhibition: it is the change of the read-out against control, counted positive when it falls. As to `Cc1c(C(=O)N2CCN(c3ccc(C(F)(F)F)cn3)CC2)oc2ccccc12`, the inhibition is 13.3% (inactive). `Cc1sc2c3ccsc3ccc2[n+]1C`: the inhibition was -2.6% (inactive). Take `CCOC(=O)c1sc(NC(=O)c2ccncc2)c(C#N)c1C`: the inhibition was 49.3% (inactive). On to `O=C(CSc1n[nH]c(-c2cccs2)n1)N1CCN(S(=O)(=O)c2ccccc2)CC1`, for which the inhibition was 8.5% (inactive). On to `Cc1ccc(NC(=S)NNC(=O)Cn2nc(C(F)F)cc2C(F)F)cc1`, for which the inhibition is -10% (inactive). Regarding `COc1ccc(C2CC2/C(C)=N/OC(=O)C2CC2)cc1` (centres undefined), the inhibition was 2.2% (inactive).

In the case of `COc1ccc2c(c1)c(=O)c(C(=O)c1ccc(C)cc1)cn2CC(=O)Nc1ccc(F)cc1`, the inhibition is 3.6% (inactive). For `CCC1CCCCN1C(=O)COc1cccc2c1CCN(C)C2=O` (centres undefined), the inhibition is -3.6% (inactive).

For the compound `Cc1nnc(SCC(=O)N2CC(=O)Nc3ccccc32)n1C`, the inhibition was -5.6% (inactive). Turning to `CCCC(=O)n1nc(-c2cccnc2)nc1NCc1ccc(OC)cc1`, the inhibition is 86.5% (active). For `Cc1cccc(NC(=O)c2ccc(NCC3CCCO3)c([N+](=O)[O-])c2)c1` (centres undefined), the inhibition was 2% (inactive). Regarding `CN(C)/N=C/c1c(O)ccc2ccccc12`, the inhibition is 31.9% (inactive). On to `CC(C)C[C@H](NS(=O)(=O)c1ccc(Br)cc1)C(=O)O`, for which the inhibition was 5.2% (inactive). The same measure for `NS(=O)(=O)c1ccc(NC(=O)COC(=O)/C=C/c2ccc([N+](=O)[O-])cc2)cc1`: -1.2% (inactive); for `CCCn1nnnc1NCc1ccc(F)cc1`: -4.6% (inactive). For `Cc1cc(Oc2ccccc2)nc(SCC(N)=O)n1`, the inhibition is -2% (inactive).

Turning to `COc1cc(CNn2c(C)n[nH]c2=S)cc(Cl)c1OCc1ccccc1`, the inhibition was 16.3% (inactive). With `CCOC(=O)c1sc(NC(=O)CSc2nc(C)cc(-c3ccccc3)n2)c(C#N)c1C`, the inhibition is 61.2% (active). Turning to `CCOc1ccc(-c2nnc(-c3ccccc3)o2)cc1`, the inhibition was -0.3% (inactive).

For `COc1ccc(CN2C(=O)Cc3c2nc(N)c2c(N)nc(N4CCCCC4)c(C#N)c32)cc1`, the inhibition was 40.5% (inactive).

Consider `CN(CCO)c1nc(N)c2c(N)nc3c(c2c1C#N)CC(=O)N3Cc1cccs1`, for which the inhibition was 13.6% (inactive). Take `O=C(CSc1ccc(-c2ccc(Br)cc2)nn1)N1CCOCC1`: the inhibition is -1.9% (inactive). On to `COc1ccc(C(=O)Oc2ccc(C(=S)N3CCOCC3)cc2)cc1`, for which the inhibition was 51% (active). With `CCOC(=O)c1sc(NC(=O)CSc2nnc(Cc3ccccc3)o2)c(C(=O)OCC)c1C`, the inhibition was 4.9% (inactive). On to `CCOC(=O)C1=C(C)Nc2ccccc2N=C1NC(=O)/C=C/c1ccc(OC)cc1OC`, for which the inhibition is 19.3% (inactive). On to `Cc1noc(C)c1COC(=O)CNC(=O)c1ccc(Cl)cc1`, for which the inhibition was -4.1% (inactive). Regarding `Cc1sc2nc(CSc3ccccc3)nc(N3CCC(C(N)=O)CC3)c2c1C`, the inhibition is 13.3% (inactive). Turning to `CC(=O)Nc1ccc(C(=S)NCc2ccco2)cc1`, the inhibition was 9.7% (inactive).

With `CN1CCN(Cc2cc(Cl)c3cccnc3c2OC(=O)c2cccs2)CC1`, the inhibition is 15.8% (inactive).

In the case of `Nc1ccc(-c2ccc(N)c([N+](=O)[O-])c2)cc1[N+](=O)[O-]`, the inhibition is -6.5% (inactive). As to `CCOc1cc(Cl)c(NC(=O)c2ccco2)cc1OCC`, the inhibition was 10.1% (inactive).

Consider `N#CCCN1CCN(C(=S)c2ccc(-c3ccc(Cl)cc3)o2)CC1`, for which the inhibition is 25.7% (inactive).

On to `CC1(C)CC(=S)Nc2ccccc2S1`, for which the inhibition was 41.8% (inactive). In the case of `CCCC(=O)N(c1ccc2oc(=O)sc2c1)S(=O)(=O)c1cccs1`, the inhibition is 3.6% (inactive). The same measure for `NNC(=O)c1cc(O)c(O)c(O)c1`: 51.2% (active).

Consider `CCN1CCN(C(c2cccs2)C(C)NC(=O)CC(C)C)CC1` (centres undefined), for which the inhibition was 0.5% (inactive).

For the compound `COC(=O)c1ccc(Sc2ccc(F)cc2)c(N)c1`, the inhibition is 11.4% (inactive).

With `CN=C1C([N+](=O)[O-])=CC=C2C1=NC1(CCCCC1)N2O`, the inhibition was 70.6% (active).

With `CCCC(=O)c1cc2c(cc1NC(=O)c1cccs1)OCCO2`, the inhibition is 6.8% (inactive). The same measure for `Cc1cc(C)n2nc(CCc3nc4nc(C)cc(C)n4n3)nc2n1`: -4.4% (inactive); for `CCNC(=O)NC(=O)C(C)SCc1ccccc1C` (centres undefined): -8.4% (inactive). As to `CCC/C(O)=C1\C(=O)CC(c2ccccc2)CC1=NC(C)C(=O)O` (centres undefined), the inhibition was -5.7% (inactive). In the case of `CC(Nc1ccc2c(c1)OCCO2)C(=O)N1CCc2ccccc21` (centres undefined), the inhibition was 6.4% (inactive). Take `COC1=C(OC)C(=O)C(CCCCCCCCCCO)=C(C)C1=O`: the inhibition is 53.5% (active). The same measure for `Cc1oc2c(c1C(=O)c1ccccc1)C(=O)C(=O)c1ccccc1-2`: 73.6% (active); for `N#CC1=C(N)Oc2n[nH]c(-c3cccs3)c2C1C1C=CCCC1` (centres undefined): 2.1% (inactive). The result for `CC(C)CN(C(=O)CN1CCC(C)CC1)c1c(N)n(CC(C)C)c(=O)[nH]c1=O` reads -5.2% (inactive); that for `COc1ccc([N+](=O)[O-])cc1NC(=O)CCN1CCN(C)CC1`, -0.2% (inactive). In the case of `CCn1cc([N+](=O)[O-])c(C(=O)Nc2ccn(Cc3ccccc3F)n2)n1`, the inhibition was 8.3% (inactive). Take `O=C(O)c1cccc(C(=O)O)n1`: the inhibition was 58% (active). For `Cc1c(Br)c(=O)oc2c(Br)c(O)ccc12`, the inhibition is -26.1% (inactive). The same measure for `c1ccc(CCc2nn3c(Cc4ccccc4)nnc3s2)cc1`: 38.2% (inactive). The result for `CN(CCO)c1nc(N)c2c(N)nc3c(c2c1C#N)CC(=O)N3C1CCCC1` reads 64% (active). The same measure for `COc1ccc(OC)c(N=c2ssnc2Cl)c1`: 88.1% (active); for `COc1ccc(CC(=O)OCC(=O)NC(=O)NC(C)C)cc1`: 9% (inactive); for `O=C1NC2=C(CCc3ccccc32)C(c2ccccc2)N1` (centres undefined): -24.4% (inactive). For `CC(=O)c1ccc(NC(=S)N2CCN(CCN3C(=O)c4cccc5cccc(c45)C3=O)CC2)cc1`, the inhibition was 10.7% (inactive). For `COc1ccccc1NC(=O)CCN1CCCCCC1`, the inhibition was -1.2% (inactive). Regarding `CN(C)c1ccc(C(=S)NCc2ccco2)cc1`, the inhibition is 50.7% (active).

Take `O=C(OCc1cnc(Cl)s1)c1cccc(Cl)c1`: the inhibition was 10.3% (inactive). As for `Cc1ccc(C(c2nnnn2C(C)(C)C)N2CCC(C)CC2)cc1` (centres undefined), the inhibition was -7.6% (inactive). `N/C(COc1ncn(-c2ccccc2)n1)=N\S(=O)(=O)c1ccc(Cl)cc1Cl`: the inhibition was 9.1% (inactive).

With `CCOc1ccc(NC(=S)Nc2ccc3nsnc3c2)cc1`, the inhibition was 46.4% (inactive). Consider `Cn1c(=O)oc2cc(S(=O)(=O)N3CCC(C(=O)NCc4ccc(F)cc4)CC3)ccc21`, for which the inhibition is 4.5% (inactive). Consider `Cc1ccc(S(=O)(=O)NCCOc2nc(N(C)C)nc(N3CCOCC3)n2)cc1`, for which the inhibition was 16.3% (inactive). As to `OC(CNCc1ccccc1)Cn1ccc2ccccc21` (centres undefined), the inhibition is -1.3% (inactive).

On to `CCOC(=O)N1CCN(S(=O)(=O)c2cccc3cccnc23)CC1`, for which the inhibition is -9.6% (inactive). On to `CC(C)NS(=O)(=O)c1ccc(OCC(=O)NC(C)c2ccccc2)cc1` (centres undefined), for which the inhibition is 2.2% (inactive). The same measure for `CC(=O)Nc1ccc(S(=O)(=O)Nc2ccc(F)c([N+](=O)[O-])c2)cc1`: -2.3% (inactive); for `CC(C)(C)c1nn(-c2ccccc2)c2nc(Cl)c(C=O)cc12`: -1.5% (inactive); for `CC(=O)Nc1ccccc1C(=O)C(=O)Nc1ccc(C)c(F)c1`: 19.9% (inactive). The same measure for `CCOC(=O)Cn1nc(C)n(-c2ccc(C(C)(C)C)cc2)c1=O`: 12.5% (inactive); for `COc1ccc(OC)c(NC(=O)C2C(C(=O)O)C3(Cl)C(Cl)=C(Cl)C2(Cl)C3(Cl)Cl)c1` (centres undefined): 18.2% (inactive). Take `COc1ccc(/C=C(\C#N)C(=O)OCC(=O)NCc2ccccc2)cc1`: the inhibition was 0.9% (inactive). Consider `COc1ccc(S(=O)(=O)Nc2cc(Sc3ncn[nH]3)c(O)c3ccccc23)cc1`, for which the inhibition is 98.7% (active). With `CN1CCN(C(=O)c2cc(-c3ccco3)on2)CC1`, the inhibition is -0.9% (inactive). The same measure for `Cc1ccccc1Cn1c(=O)sc2ccccc2c1=O`: 6% (inactive). With `CC1(C)NC(=O)N(CCOCCOc2ccccc2-c2ccccc2)C1=O`, the inhibition was -2.9% (inactive). On to `CCOP(=O)(OCC)C(Nc1ccc(C)cc1)c1ccco1` (centres undefined), for which the inhibition is -14.5% (inactive). Turning to `CC(C)CC(c1nnnn1Cc1ccc2c(c1)OCO2)N1CCC(C(N)=O)CC1` (centres undefined), the inhibition was 7.2% (inactive). With `COC(=O)Cc1cc(=O)n(-c2ccccc2)[nH]1`, the inhibition is 11% (inactive).

With `Cc1cc(C)cc(NC(=S)N2CCN(c3ccc(F)cc3)CC2)c1`, the inhibition is 10% (inactive).

As for `CCN1/C(=C/c2ccc3ccccc3[n+]2CC)C=Cc2ccccc21`, the inhibition is 15.5% (inactive). Consider `COc1ccc(O)c(/C=N/c2sc(C)c(C)c2C#N)c1`, for which the inhibition was 53.8% (active). For the compound `Oc1ccc(-c2csc(Nc3ncccn3)n2)cc1`, the inhibition is -4.9% (inactive). With `CC12c3ccccc3C(c3ccccc31)C1C(=O)N(Cc3cccnc3)C(=O)[C@H]12` (some centres undefined), the inhibition was 4.1% (inactive). Consider `CCOC(=O)Cc1csc(NC(=O)CSc2nnc(-c3ccc(F)cc3)o2)n1`, for which the inhibition was -5.5% (inactive).

As for `COc1cccc(C(=O)OCC(=O)NCCc2ccccc2)c1OC`, the inhibition is -5.9% (inactive). As to `CCOC(=O)c1sc(NC(=O)c2cc(-c3ccccc3)nc3ccccc23)c(C#N)c1C`, the inhibition was 79% (active). For the compound `CC(=O)n1cc(C(C[N+](=O)[O-])SCCN)c2ccccc21` (centres undefined), the inhibition is 6.6% (inactive). In the case of `COc1ccc2c(c1)-c1nc(/N=C/c3ccccc3O)sc1CC2`, the inhibition was 70% (active).

Turning to `CCOc1cc(CNc2ccc(S(N)(=O)=O)cc2)cc(Cl)c1OC`, the inhibition is 3% (inactive). In the case of `Clc1ccc(-c2ccc(/C=N/Nc3cc(N4CCOCC4)nc(N4CCOCC4)n3)o2)cc1`, the inhibition was 47.2% (inactive).

For the compound `COc1ccc(N2C(=O)CCC(C(=O)NCCN3CCOCC3)C2c2ccc(OC)c(OC)c2)cc1` (centres undefined), the inhibition is 17.2% (inactive). Take `NCCCC[C@@H]1NC(=O)[C@H](CCC(=O)O)NC(=O)c2cc([N+](=O)[O-])cc(I)c2OCC[C@@H](C(N)=O)NC1=O`: the inhibition was -36.4% (inactive). Take `CCc1ccc(NC(=O)c2ccccc2SC)cc1`: the inhibition is 7.2% (inactive). The result for `Cc1cccc(N2CCc3c2nc2ccc(Br)cc2c3N)c1` reads 69.9% (active).

For the compound `Cc1c(Br)cc(C(=O)OC2CCN(C)CC2)c(C)c1C`, the inhibition was -1.2% (inactive). As to `CCCCCCn1c(SCC(=O)OC)nc2c1c(=O)[nH]c(=O)n2C`, the inhibition was 54% (active).

For the origin of these results see PubChem BioAssay AID1209 (Sanford-Burnham Center for Chemical Genomics, 2008).
